# A number with no mark means an inactive call. No rule for the calls is given here.
# Tested on: HIV-1 nucleocapsid protein NCp7 (binding to TG oligonucleotide)
# Assay: HIV Nucleocapsid (AID 346);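 also: potency is for inhibitors that block NC binding and lower polarization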
# Conditions: HIV-1 NC / fluorescein-TGTGTGTG probe, fluorescence polarization
# Summary of the method: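 HIV-1 NC (100 nM) binding to fluorescein-labelled ssDNA TG4xF (10 nM) in Hepes pH 7.5, 250mM NaCl, 1uM ZnCl2, TCEP and 2-mercaptoethanol; compounds pin-transferred, 1 hr room temperature, fluorescence polarization read on CCD imager.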
# Potency is read from the fitted curve at half-maximal effect.
row,Compound,Potency
1,Cc1nc2cnc(N3CCN(C)CC3)nc2n(CCc2ccccc2)c1=O,> 20 µM
2,COc1ccccc1CN1CCCC2(CCN(C(=O)c3cccn3C)CC2)C1,> 20 µM
3,N#Cc1cccc(-c2nccc(-n3ccnc3)n2)c1,> 20 µM
4,COc1cccc(Cn2c(=O)c(CCc3ccccc3)nc3cnc(N(C)C)nc32)c1,> 4 µM
5,CN1CCN(c2ncc3nc(-c4cc(F)cc(F)c4)c(=O)n(C)c3n2)CC1,> 20 µM
6,c1cncc(-c2cncnc2NCc2cccs2)c1,> 20 µM
7,CN(C)c1nc(-c2cccc(NS(C)(=O)=O)c2)nc2ccccc12,> 20 µM
8,O=S(=O)(c1ccccc1)N1CCC2(CCCN(C(c3ccccc3)c3ccccc3)C2)CC1,> 20 µM
9,Cc1cccc(CNc2nc(-c3ccc(C(=O)N(C)C)cc3)nc3ccccc23)c1,> 20 µM
10,Cc1noc(C)c1C(=O)N1CCC2(CCCN(c3ccccn3)C2)CC1,> 20 µM
11,COc1cccc(Nc2ncc3nc(-c4ccc(F)cc4)c(=O)n(CCC#N)c3n2)c1,> 4 µM
12,O=c1c(-c2ccccc2)nc2cnc(N3CCNCC3)nc2n1Cc1cccs1,> 20 µM
13,COc1cccc(Cn2c(=O)cnc3cnc(Oc4ccccc4)nc32)c1,> 4 µM
14,CCNc1ncc2nc(-c3cn(C)c4ccccc34)c(=O)n(Cc3cccs3)c2n1,> 20 µM
15,COc1cccc(-c2nc(NC3CCNCC3)c3ccccc3n2)c1,> 20 µM
16,CN1CCN(c2cc(-c3ccccc3Cl)ncn2)CC1,> 20 µM
17,COc1ncc2nc(-c3cn(C)c4ccccc34)c(=O)n(C[C@H]3CCCO3)c2n1,> 20 µM
18,CN1CCN(c2ncc3nc(-c4ccc(Cl)cc4)c(=O)n(C4CC4)c3n2)CC1,> 20 µM
19,Cn1c(=O)cnc2cnc(OCc3ccccc3)nc21,> 20 µM
20,COCCn1c(=O)c(CCc2ccccc2)nc2cnc(N(C)C)nc21,> 20 µM

row,Compound,Potency
1,COc1ncc2nc(-c3ccc(Cl)cc3)c(=O)n(Cc3cccs3)c2n1,> 20 µM
2,CN(C)Cc1ccccc1-c1nc(NCc2ccccc2)c2ccccc2n1,> 20 µM
3,c1csc(CNc2nc(-c3ccc4c(c3)OCO4)nc3ccccc23)c1,> 20 µM
4,Cc1noc(C)c1-c1ccc2ncnc(N(C)C)c2c1,> 20 µM
5,N#CCCn1c(=O)c(-c2cccs2)nc2cnc(OCc3ccccc3)nc21,> 20 µM
6,N#Cc1cccc(NC(=O)N2CCC3(CC2)CCN(C(=O)c2csnn2)CC3)c1,> 20 µM
7,COc1cccc(Cn2c(=O)c(-c3ccc(Cl)cc3)nc3cnc(N4CCNCC4)nc32)c1,> 20 µM
8,FC(F)(F)c1ccccc1-c1cc(N2CCNCC2)ncn1,> 20 µM
9,COc1ccccc1-c1nc(NCc2cnc(C)cn2)c2ccccc2n1,> 20 µM
10,Cc1noc(C)c1-c1cncnc1Nc1ccccc1,> 20 µM
11,COc1cccc(-c2nccc(NCc3cccc(C)c3)n2)c1,> 20 µM
12,COc1cccc(Cn2c(=O)c(-c3ccccc3)nc3cnc(N4CCNCC4)nc32)c1,> 20 µM
13,COCC(=O)N1CCC2(CC1)CN(Cc1ccccc1OC)C2,> 20 µM
14,N#Cc1ccc(CN2CCCC3(CCN(C(=O)c4cc(C(F)(F)F)cc(C(F)(F)F)c4)CC3)C2)cc1,> 20 µM
15,CCNc1ncc2nc(CCc3ccccc3)c(=O)n(C3CC3)c2n1,> 20 µM
16,CCNc1ncc2nc(-c3ccc(F)cc3)c(=O)n(CCC#N)c2n1,> 4 µM
17,COc1ccc(CNc2ncncc2-c2ccccc2C(F)(F)F)c(OC)c1,> 20 µM
18,COCC(=O)N1CCC[C@@]2(CCN(Cc3ccc(C#N)cc3)C2)C1,> 20 µM
19,COc1ccc(C(=O)N2CCC3(CCCN(C(=O)NC(C)C)C3)CC2)cc1,> 20 µM
20,COCCn1c(=O)c(-c2cccc(C#N)c2)nc2cnc(N3CCNCC3)nc21,> 20 µM
